The supplement of paper PMC11732987, “Enantioselective OTUD7B fragment discovery through chemoproteomics screening and high-throughput optimisation” (Communications Chemistry, 2025)

Columns and labels:
Experiment in all cases: log2 ratio of Biotin-Ahx-Ub-VS probe labelling (fragment/DMSO); higher = less target engagement (more negative = stronger competition), active = hit call of the paper (q ≤ 0.05, log2 ratio ≤ -1)
Settings in all cases: compound concentration: 200 uM; treatment time: 3 h
USP34 = USP34 (UniProt Q70CQ2)
Chain of USP34 (Q70CQ2 whole entry, the tested form may be a part): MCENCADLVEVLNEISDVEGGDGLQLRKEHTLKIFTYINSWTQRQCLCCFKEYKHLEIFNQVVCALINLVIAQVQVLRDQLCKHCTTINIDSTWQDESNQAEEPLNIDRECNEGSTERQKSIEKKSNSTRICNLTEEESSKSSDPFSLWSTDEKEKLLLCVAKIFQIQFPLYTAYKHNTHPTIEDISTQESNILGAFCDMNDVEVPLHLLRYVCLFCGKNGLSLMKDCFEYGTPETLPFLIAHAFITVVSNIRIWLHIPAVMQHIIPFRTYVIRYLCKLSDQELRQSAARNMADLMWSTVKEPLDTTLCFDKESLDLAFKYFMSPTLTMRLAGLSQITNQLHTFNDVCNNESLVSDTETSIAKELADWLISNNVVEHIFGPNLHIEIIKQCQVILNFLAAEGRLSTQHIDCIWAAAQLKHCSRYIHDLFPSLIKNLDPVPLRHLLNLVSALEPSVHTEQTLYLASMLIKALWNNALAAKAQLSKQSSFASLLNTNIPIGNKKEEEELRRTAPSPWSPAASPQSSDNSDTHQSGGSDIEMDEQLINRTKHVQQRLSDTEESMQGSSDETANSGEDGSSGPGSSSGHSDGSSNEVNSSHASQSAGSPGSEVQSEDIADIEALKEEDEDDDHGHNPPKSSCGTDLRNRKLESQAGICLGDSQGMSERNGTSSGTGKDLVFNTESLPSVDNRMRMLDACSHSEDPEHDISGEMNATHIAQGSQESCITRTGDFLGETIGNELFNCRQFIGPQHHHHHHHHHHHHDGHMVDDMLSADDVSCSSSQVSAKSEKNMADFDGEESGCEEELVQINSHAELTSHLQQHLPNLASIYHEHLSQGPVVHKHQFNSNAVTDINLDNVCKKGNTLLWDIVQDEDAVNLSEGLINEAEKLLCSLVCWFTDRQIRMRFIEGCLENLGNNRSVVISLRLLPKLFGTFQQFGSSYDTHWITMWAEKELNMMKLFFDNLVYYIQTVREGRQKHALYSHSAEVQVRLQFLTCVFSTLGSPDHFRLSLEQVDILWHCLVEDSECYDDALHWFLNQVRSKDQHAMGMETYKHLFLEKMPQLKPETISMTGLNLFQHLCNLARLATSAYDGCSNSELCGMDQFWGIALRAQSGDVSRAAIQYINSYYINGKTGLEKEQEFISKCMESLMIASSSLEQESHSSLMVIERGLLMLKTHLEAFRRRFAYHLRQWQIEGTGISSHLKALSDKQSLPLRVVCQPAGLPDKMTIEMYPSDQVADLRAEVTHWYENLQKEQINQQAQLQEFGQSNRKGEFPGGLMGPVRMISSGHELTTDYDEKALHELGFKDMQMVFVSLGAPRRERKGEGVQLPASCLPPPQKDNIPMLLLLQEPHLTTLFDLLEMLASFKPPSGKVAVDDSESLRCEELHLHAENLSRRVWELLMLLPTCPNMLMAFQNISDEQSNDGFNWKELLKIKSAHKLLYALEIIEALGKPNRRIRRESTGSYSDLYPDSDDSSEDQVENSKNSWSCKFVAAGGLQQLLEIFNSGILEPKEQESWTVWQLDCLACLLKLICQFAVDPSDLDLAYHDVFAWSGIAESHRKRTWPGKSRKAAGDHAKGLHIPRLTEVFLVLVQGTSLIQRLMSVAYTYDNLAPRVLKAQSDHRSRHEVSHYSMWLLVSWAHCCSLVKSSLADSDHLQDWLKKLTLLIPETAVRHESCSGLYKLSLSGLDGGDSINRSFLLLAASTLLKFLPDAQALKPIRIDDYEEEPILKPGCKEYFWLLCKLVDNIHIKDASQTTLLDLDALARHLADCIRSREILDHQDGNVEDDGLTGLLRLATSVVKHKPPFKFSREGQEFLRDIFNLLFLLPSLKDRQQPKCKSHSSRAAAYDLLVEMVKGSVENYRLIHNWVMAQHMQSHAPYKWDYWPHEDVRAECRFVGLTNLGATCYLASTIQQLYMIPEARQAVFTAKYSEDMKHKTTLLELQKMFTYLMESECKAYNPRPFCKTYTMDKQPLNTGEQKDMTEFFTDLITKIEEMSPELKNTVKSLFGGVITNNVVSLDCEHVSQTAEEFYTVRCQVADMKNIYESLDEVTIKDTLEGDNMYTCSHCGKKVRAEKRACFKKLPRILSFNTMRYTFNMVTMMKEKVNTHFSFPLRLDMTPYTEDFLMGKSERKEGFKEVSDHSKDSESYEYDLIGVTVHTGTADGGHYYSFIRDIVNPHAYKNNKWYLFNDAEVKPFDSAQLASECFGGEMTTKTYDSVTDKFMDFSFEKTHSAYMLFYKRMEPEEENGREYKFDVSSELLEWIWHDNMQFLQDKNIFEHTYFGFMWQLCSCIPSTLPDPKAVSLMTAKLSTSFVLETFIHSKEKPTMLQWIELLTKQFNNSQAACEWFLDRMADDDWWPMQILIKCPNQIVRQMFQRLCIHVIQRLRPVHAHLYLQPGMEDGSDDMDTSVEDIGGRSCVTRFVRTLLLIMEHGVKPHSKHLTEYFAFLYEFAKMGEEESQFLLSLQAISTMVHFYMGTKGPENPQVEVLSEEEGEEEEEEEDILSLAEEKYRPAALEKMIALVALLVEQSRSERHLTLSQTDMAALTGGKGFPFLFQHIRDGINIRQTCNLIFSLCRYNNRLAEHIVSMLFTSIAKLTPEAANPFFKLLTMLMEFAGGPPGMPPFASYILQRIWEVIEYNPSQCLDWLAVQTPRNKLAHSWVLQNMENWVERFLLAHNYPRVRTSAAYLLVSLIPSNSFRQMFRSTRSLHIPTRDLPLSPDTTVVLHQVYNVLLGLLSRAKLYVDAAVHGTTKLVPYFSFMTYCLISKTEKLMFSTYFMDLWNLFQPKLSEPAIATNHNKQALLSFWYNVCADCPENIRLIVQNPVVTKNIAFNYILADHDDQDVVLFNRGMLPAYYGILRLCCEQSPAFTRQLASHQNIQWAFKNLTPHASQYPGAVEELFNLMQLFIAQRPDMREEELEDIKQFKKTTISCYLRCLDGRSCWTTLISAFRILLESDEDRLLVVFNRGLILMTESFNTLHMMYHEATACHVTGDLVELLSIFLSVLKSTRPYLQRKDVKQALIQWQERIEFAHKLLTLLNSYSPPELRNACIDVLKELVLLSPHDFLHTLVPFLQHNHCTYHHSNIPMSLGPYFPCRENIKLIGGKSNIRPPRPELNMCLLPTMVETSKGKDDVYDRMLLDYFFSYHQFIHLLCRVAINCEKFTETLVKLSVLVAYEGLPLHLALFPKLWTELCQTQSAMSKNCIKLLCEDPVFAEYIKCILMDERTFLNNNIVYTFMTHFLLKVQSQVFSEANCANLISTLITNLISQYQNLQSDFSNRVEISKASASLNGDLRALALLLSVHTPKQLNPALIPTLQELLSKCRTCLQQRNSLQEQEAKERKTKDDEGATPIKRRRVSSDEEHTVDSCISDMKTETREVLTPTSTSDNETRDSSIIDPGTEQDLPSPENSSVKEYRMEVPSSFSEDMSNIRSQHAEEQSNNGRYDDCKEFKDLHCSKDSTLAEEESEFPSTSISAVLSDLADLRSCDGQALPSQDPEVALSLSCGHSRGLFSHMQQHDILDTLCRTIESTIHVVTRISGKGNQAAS
How it was run: (§1)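 Global-median-normalised Spectronaut label-free quantities were compared by unpaired t-test, and values are average log2 ratios of fragment over vehicle. Only proteins with ≥2 unique peptides were used. HEK293T lysate (495 µg per sample) was treated in triplicate with fragment at 200 µM or vehicle for 3 h and then with Biotin-Ahx-Ub-VS at 0.5 µM final for 1 h. Labelled DUBs were then NeutrAvidin-enriched, digested with LysC and trypsin, and run by diaPASEF LC-MS/MS.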

USP36 = biological target: T1, USP36 (UniProt Q9P275)
T1 sequence (whole entry): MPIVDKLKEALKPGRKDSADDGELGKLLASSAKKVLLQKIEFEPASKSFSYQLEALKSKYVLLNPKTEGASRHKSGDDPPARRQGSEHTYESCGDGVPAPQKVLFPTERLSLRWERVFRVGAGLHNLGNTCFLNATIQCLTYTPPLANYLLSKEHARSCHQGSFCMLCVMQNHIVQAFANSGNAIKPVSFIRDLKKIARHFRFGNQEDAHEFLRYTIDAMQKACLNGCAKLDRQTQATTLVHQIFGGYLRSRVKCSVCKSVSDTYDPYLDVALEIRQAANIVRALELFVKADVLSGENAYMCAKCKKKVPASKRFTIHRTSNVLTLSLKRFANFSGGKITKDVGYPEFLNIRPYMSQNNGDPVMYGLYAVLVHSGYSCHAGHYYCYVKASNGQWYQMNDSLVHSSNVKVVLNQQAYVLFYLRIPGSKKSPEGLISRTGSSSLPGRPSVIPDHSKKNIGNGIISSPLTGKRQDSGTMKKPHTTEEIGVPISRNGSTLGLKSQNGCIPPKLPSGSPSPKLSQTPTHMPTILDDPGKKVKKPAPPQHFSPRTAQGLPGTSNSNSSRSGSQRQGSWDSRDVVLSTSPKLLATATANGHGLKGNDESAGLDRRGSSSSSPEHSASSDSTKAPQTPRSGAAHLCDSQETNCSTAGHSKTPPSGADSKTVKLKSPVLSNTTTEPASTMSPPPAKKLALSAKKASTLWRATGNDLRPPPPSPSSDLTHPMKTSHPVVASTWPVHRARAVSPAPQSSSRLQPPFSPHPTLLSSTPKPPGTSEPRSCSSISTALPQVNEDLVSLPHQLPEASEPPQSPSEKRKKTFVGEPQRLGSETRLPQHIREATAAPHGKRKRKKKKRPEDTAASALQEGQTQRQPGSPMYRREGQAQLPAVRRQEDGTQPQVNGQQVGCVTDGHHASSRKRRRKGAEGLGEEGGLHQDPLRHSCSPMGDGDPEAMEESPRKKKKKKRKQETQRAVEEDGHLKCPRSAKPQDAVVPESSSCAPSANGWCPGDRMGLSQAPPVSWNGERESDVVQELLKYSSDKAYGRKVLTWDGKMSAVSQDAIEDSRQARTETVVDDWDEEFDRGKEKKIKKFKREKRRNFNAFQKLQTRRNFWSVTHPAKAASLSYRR
How it was run: as §1

USP38 = biological target: T2, USP38 (UniProt Q8NB14)
T2 sequence (whole entry): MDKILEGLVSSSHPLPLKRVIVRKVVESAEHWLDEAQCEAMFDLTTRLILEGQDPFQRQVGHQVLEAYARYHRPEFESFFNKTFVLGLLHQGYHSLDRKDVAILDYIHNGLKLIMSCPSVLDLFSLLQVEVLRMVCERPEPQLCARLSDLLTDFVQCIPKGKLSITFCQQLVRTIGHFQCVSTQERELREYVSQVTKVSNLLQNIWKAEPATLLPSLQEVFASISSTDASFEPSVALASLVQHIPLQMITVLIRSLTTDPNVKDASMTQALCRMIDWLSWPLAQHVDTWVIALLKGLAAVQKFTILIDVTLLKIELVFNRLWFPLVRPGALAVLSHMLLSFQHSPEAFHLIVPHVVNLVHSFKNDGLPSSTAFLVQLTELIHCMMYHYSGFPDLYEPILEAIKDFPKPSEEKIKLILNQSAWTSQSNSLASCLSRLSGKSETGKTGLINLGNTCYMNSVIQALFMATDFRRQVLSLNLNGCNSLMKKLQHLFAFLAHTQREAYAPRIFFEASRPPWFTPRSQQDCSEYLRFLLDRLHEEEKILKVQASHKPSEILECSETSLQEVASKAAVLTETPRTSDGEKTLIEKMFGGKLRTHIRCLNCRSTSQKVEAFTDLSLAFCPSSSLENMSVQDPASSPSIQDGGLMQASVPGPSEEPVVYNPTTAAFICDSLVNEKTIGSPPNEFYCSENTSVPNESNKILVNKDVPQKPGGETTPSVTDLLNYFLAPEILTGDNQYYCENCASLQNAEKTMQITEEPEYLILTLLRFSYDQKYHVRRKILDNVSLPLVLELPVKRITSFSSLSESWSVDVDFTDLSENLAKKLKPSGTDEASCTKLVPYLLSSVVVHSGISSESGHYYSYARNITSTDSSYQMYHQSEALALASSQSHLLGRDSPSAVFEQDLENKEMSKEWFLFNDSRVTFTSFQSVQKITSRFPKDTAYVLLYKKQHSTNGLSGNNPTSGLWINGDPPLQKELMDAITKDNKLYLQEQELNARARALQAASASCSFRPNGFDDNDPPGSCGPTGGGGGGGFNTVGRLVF
How it was run: as §1

USP39 = biological target: T3, USP39 (UniProt Q53GS9)
T3 sequence (whole entry): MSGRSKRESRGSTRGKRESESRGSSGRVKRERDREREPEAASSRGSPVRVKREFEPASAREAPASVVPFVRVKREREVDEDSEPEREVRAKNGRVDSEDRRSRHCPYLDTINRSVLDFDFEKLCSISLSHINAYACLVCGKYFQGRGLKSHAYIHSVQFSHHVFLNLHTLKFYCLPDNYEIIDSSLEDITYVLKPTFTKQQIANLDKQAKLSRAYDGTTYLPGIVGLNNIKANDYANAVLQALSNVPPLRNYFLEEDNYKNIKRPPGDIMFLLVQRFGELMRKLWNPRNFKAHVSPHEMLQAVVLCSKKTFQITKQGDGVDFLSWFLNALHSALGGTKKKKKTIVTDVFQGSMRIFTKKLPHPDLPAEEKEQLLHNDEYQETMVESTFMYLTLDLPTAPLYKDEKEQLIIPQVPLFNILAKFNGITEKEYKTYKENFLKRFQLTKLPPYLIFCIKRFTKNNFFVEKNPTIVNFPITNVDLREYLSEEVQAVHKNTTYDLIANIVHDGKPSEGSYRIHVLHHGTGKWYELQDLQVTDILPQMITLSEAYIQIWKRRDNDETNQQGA
How it was run: as §1

USP4 = biological target: T4, USP4 (UniProt Q13107)
T4 sequence (whole entry): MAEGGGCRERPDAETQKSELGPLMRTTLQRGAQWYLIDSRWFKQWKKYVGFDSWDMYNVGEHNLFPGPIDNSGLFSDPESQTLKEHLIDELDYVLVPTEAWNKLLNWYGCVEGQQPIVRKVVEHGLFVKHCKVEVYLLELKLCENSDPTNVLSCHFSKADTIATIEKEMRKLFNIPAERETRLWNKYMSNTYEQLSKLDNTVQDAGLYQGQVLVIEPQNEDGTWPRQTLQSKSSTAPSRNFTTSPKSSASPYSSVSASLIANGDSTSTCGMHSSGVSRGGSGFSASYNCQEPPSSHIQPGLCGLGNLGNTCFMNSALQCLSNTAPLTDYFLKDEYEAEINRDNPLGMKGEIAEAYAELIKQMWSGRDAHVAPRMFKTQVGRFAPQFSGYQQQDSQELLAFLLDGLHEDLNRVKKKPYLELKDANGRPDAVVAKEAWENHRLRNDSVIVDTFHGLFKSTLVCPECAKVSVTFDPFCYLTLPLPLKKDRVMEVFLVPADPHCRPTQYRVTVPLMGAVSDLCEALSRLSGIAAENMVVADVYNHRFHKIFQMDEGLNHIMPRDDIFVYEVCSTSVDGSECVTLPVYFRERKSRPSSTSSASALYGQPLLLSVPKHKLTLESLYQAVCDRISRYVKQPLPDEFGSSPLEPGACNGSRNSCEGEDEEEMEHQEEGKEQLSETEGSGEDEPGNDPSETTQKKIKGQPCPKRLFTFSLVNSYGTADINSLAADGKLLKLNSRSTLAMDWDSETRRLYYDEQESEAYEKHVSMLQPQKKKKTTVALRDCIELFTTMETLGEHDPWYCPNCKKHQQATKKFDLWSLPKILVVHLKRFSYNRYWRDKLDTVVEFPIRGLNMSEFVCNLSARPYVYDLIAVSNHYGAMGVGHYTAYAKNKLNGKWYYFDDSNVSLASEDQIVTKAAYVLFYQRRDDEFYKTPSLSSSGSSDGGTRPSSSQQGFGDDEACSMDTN
How it was run: as §1

Measured: log2 ratio of Biotin-Ahx-Ub-VS probe labelling

N#Cc1ccc(Cl)cc1NC(=O)CCl
inactive: USP34 -0.22 | USP36 0.137 | USP38 -0.0529 | USP39 -0.0922 | USP4 -0.0565
